Results filed as inconclusive are left out. Active and inactive are the calls of the source. Unless noted, the call rests on the fitted dose curve; in most records, active means well fitted curve in the direction sought with a large enough effect; inconclusive means small, poorly fitted or top-dose-only effect, or another doubt; inactive means no such curve, though single readings can be large; an effect the other way counts as inactive or inconclusive.
Columns and labels:
[1] = AP1 Signaling Pathway (AID 357; active means well fitted curve in either direction with a large enough effect, not every such curve was filed as active;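 further: ME-180 reporter cells stimulated with EGF at its EC50 level; on the % scale 0 is the no-effect control and ±100 the full control effect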); settings: ME-180 AP-1-bla reporter, EGF-induced, beta-lactamase ratio, 5 h; at 7.69 µM (top of the series) unless noted
Outline: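 AP-1-bla ME-180 cells, Opti-MEM + 0.5% dialyzed FBS, plated overnight 37 °C. Cpd titration + EC50 EGF, 5 h 37 °C. CCF4 2.5 h RT; ex 405, em 460/530 ratio → %activity, AC50.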

[2] = target: Cytochrome P450 1A2 (Homo sapiens) (UniProt P05177); experiment: p450-cyp1a2 (AID 410; calls by dose curve;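 further: -100% = full effect of reference inhibitor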)
Chain of Cytochrome P450 1A2 (Homo sapiens) (P05177 whole entry, looked up): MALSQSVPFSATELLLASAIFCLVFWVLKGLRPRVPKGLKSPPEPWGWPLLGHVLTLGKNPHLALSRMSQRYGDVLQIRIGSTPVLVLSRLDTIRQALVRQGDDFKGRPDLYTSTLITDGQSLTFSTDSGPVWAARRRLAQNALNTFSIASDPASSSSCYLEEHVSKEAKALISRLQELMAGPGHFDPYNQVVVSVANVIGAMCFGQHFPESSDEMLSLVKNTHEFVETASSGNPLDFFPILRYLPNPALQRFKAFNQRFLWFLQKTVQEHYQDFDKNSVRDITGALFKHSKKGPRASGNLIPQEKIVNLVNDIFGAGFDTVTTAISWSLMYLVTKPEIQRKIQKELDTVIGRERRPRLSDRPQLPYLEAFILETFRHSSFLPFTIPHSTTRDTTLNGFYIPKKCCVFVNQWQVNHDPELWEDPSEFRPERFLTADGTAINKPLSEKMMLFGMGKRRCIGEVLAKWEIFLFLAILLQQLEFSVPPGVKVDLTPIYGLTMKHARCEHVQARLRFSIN
Outline: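 Human CYP1A2 (20nM) demethylated Luciferin-ME at its Km (100uM) in 100mM KPO4. After 10 min compound preincubation, NADPH regeneration ran the reaction 60 min at room temperature. Luciferin was read by luminescence, normalized to 57 uM furafylline.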

[3] = NFAT Signaling Pathway (AID 444; active means well fitted curve in either direction with a large enough effect, not every such curve was filed as active;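 further: carbachol stimulus at about its EC50 of 1 µM final; on the % scale 0 is the no-effect control and ±100 the full control effect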); settings: Jurkat NFAT-bla M1, carbachol, beta-lactamase ratio, 5 h; at 7.69 µM (top of the series) unless noted
Outline: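 Jurkat cells carrying an NFAT-driven β-lactamase reporter and co-transfected muscarinic M1 receptor were treated with compound plus carbachol (1 uM final, an EC50 level) for 5 h at 37 °C. CCF4 loading followed for 1 h at RT; 460/530 nm ratio gave %activity.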

[4] = Stat Signaling Pathway (AID 446; active means well fitted curve in either direction with a large enough effect, not every such curve was filed as active;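 further: ME-180 cervical cancer cells given 40 pM IL-6 alongside compound; SIE-controlled beta-lactamase reporter measured as 460/530 nm FRET emission ratio; on the % scale 0 is the no-effect control and ±100 the full control effect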); settings: ME-180 SIE beta-lactamase reporter, IL-6 stimulated, 5 h; at 7.69 µM (top of the series) unless noted
Outline: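 Screening format detects activators and inhibitors alike: ME-180 SIE-bla cells stimulated at 40 pM IL-6 for 5 hrs with compound, then dual-emission beta-lactamase read at 405 nm excitation.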

[5] = target: Glucocorticoid receptor (Homo sapiens) (UniProt P04150); experiment: GR-GFP Redistribution (AID 450;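 active means compounds whose dose series gives a full or clear partial fitted curve of increased nuclear translocation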; further: potency means the concentration at half of the fitted maximal effect); settings: U2OS GR-GFP nuclear translocation, laser cytometry, 2 h
Chain of Glucocorticoid receptor (Homo sapiens) (P04150 whole entry, looked up, the tested form may be a part): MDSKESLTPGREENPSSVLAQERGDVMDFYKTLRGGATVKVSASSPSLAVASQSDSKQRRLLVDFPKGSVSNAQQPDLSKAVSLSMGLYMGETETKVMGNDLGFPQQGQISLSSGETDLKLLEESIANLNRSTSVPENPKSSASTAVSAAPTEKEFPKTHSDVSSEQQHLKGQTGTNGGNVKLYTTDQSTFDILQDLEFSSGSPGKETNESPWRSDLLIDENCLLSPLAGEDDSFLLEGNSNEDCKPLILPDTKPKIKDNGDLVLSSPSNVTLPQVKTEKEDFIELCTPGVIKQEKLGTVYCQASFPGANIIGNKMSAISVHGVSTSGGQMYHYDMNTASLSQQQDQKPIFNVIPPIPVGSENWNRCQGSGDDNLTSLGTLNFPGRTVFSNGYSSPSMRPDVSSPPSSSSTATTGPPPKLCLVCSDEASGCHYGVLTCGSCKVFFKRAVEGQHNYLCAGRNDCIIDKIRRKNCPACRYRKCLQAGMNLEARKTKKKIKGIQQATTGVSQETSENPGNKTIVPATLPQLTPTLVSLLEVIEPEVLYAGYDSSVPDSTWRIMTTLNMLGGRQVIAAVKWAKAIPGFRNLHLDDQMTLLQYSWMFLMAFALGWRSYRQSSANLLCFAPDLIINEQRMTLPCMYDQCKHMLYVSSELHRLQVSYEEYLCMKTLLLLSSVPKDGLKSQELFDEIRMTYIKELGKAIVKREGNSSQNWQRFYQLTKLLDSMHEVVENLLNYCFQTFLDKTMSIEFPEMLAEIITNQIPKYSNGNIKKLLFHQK

[6] = target: Glucocorticoid receptor (Homo sapiens) (UniProt P04150); experiment: GR-EFC Redistribution (AID 451; calls by dose curve; further: potency means the concentration at half of the fitted maximal effect); settings: CHO-K1 GR-EFC translocation, beta-gal luminescence, 2 h
Outline: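 CHO-K1 cells stably expressing nuclear-localized β-gal enzyme acceptor and GR fused C-terminally to the enzyme donor fragment; ligand-driven nuclear translocation restores β-gal by complementation. Compounds titrated up to 46 uM final, 2 h at 37 °C; luminescence read.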

[7] = target: Mitogen-activated protein kinase 10 (Mus musculus) (UniProt Q61831); experiment: JNK3 AlphaScreen Assay (AID 530; active means well fitted curve in either direction with a large enough effect, not every such curve was filed as active;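 further: kinase came from lysate of stimulated human HepG2 cells; signal reports phosphorylation of biotinylated GST-cJun 1-79 at Ser73 with 10 µM ATP; on the % scale 0 is the no-effect control and ±100 the full control effect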)
Outline: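 JNK3 came from HepG2 lysates pre-activated with IL-1beta and TNF-alpha and phosphorylated biotinylated GST-cJun (1-79) at 10 uM ATP, pH 7.6, room temperature. Compounds were titrated. AlphaScreen signal used anti-phospho-cJun (Ser73) antibody.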

[8] = target: 3',5'-cyclic-AMP phosphodiesterase 4B (Homo sapiens) (UniProt Q07343); experiment: qHTS Assay for Inhibitors of PDE-IV (AID 607; active means well fitted activation curve with a large enough effect in the main read-out, with a control signal flat, not every such curve was filed as active; further: % of control where 0% means no effect)
Chain of 3',5'-cyclic-AMP phosphodiesterase 4B (Homo sapiens) (Q07343 whole entry, looked up): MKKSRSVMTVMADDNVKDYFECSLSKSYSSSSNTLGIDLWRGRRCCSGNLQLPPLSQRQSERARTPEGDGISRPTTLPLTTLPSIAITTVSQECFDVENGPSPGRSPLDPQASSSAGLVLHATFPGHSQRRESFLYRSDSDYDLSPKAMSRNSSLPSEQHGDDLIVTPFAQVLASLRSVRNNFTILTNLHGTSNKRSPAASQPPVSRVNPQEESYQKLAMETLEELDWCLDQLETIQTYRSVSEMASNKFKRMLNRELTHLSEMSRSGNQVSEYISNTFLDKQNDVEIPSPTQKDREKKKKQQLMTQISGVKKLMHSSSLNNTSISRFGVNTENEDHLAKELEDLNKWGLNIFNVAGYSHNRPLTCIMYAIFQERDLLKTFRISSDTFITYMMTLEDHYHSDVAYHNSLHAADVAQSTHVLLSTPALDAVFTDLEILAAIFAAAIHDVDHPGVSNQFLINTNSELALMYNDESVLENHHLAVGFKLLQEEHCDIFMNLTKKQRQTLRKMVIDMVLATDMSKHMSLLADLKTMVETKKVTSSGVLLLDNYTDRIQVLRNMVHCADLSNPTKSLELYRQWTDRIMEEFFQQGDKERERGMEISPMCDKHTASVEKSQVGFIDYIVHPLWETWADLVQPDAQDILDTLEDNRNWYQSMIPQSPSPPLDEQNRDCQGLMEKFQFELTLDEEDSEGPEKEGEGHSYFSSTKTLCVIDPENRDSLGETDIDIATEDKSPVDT
Outline: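 The readout is membrane depolarisation from a cAMP-sensing CNG channel, detected with a potential dye at ex 535/em 590. Cells were HEK293-derived (endogenous PDE-IV) at 1000 cells/well, titrated up to 22.9 uM final.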

[9] = qHTS Assay for Lipid Storage Modulators (AID 1519; calls by dose curve); settings: Drosophila S3 cells, BODIPY lipid droplet/cell ratio, laser cytometry, cells loaded with oleic acid; for activity change, negative = inhibition: at 25.7 µM (top of the series)
Outline: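 Cells seeded at 5,000 per well were treated with compounds over a concentration series and loaded with oleic acid (400 uM, as added). Lipid droplet fluorescence (488 nm excitation, 500-530 nm channel) was read by laser-scanning cytometry and normalized to 20 uM Triacsin C.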

[10] = target: ATP-dependent 6-phosphofructokinase (Trypanosoma brucei brucei) (UniProt O15648); experiment: qHTS Assay to Find Inhibitors of T. brucei phosphofructokinase: hit validation (AID 492961)
Chain of ATP-dependent 6-phosphofructokinase (Trypanosoma brucei brucei) (O15648 whole entry, looked up): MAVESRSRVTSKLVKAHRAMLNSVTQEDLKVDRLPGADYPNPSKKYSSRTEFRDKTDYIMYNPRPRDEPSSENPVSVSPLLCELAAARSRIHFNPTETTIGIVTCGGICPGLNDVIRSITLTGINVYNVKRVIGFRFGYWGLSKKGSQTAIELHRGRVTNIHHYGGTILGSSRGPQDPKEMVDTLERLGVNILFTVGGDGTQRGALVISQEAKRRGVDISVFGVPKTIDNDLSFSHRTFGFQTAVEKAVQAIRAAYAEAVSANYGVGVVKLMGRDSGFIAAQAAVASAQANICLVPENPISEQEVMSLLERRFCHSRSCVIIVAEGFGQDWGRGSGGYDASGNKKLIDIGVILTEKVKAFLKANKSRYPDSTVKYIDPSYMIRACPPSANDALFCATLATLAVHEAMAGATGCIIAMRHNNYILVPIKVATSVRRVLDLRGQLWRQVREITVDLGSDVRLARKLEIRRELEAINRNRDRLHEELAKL
Outline: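 Reaction: 0.1 M triethanolamine pH 8.0, 5 mM MgCl2, F6P 0.5 mM, ATP 0.1 mM, PFK 1.25 nM, 45 min RT. Read-out: ADP-Glo luminescence. Analysis: concentration-response fits, classed by r2 and efficacy.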

[11] = target: Ubiquitin carboxyl-terminal hydrolase 1 (Homo sapiens) (UniProt O94782); experiment: Inhibitors of USP1/UAF1: Pilot qHTS (AID 504865);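 further: rhodamine fluorescence freed from ubiquitin-rhodamine substrate followed over time; top concentration of the series differs between compounds; on the % scale 0 is the no-effect control and ±100 the full control effect; nearly all actives have a fitted effect of over 35% in size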
Chain of Ubiquitin carboxyl-terminal hydrolase 1 (Homo sapiens) (O94782 whole entry, looked up): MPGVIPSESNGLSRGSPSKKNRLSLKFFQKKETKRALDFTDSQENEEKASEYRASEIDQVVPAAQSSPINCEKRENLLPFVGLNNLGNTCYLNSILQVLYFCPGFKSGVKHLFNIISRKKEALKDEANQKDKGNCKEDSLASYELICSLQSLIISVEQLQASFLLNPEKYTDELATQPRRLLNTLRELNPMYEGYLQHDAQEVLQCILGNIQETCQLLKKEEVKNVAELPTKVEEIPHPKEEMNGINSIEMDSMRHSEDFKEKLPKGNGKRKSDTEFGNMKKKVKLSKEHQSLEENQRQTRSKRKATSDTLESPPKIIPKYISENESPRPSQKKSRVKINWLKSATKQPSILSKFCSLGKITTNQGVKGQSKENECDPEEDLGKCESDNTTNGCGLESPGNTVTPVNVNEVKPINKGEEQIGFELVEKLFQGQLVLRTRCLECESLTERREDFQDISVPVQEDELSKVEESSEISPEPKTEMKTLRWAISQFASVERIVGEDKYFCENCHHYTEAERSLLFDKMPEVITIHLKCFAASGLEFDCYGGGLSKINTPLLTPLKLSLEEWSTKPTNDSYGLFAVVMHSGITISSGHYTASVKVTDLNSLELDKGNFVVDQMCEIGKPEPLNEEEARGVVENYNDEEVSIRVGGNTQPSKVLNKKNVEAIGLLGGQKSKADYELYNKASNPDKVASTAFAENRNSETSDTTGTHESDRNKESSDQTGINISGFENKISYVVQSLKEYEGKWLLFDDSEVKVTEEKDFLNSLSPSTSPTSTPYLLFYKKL
Outline: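 Kinetic fluorescence assay: 1nM USP1/UAF1, 15 min compound preincubation, then 150nM Ub-Rho; 480/540 nm.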

[12] = qHTS profiling for inhibitors of Plasmodium falciparum proliferation (AID 504749);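 further: 0% = DMSO vehicle and full inhibition = artemisinin control; nearly all actives have a fitted effect of over 60% in size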; settings: P. falciparum in erythrocytes, SYBR Green DNA, 72 h, at 12.8 µM (top of the series)
Outline: (§1)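 P. falciparum-infected erythrocytes (0.3% parasitemia, 2.5% hematocrit final) were exposed to compounds for 72 h at 37 C in 5% CO2, then lysed with SYBR Green buffer overnight at room temperature; parasite DNA fluorescence was normalized to artemisinin and DMSO controls.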

AS120 = experiment: as above; settings: P. falciparum in erythrocytes, SYBR Green DNA, 72 h; series mostly up to 28.7 µM
Outline: as §1

CP238 = experiment: as above; settings: P. falciparum in erythrocytes, SYBR Green DNA, 72 h; series mostly up to 12.8 µM
Outline: as §1

CP250 = experiment: as above; settings: P. falciparum in erythrocytes, SYBR Green DNA, 72 h; series mostly up to 12.8 µM
Outline: as §1

CP262 = experiment: as above; settings: P. falciparum in erythrocytes, SYBR Green DNA, 72 h; series mostly up to 12.8 µM
Outline: as §1

CP265 = experiment: as above; settings: P. falciparum in erythrocytes, SYBR Green DNA, 72 h; series mostly up to 12.8 µM
Outline: as §1

FAB9 = experiment: as above; settings: P. falciparum in erythrocytes, SYBR Green DNA, 72 h; series mostly up to 12.8 µM
Outline: as §1

JCK = experiment: as above; settings: P. falciparum in erythrocytes, SYBR Green DNA, 72 h; series mostly up to 12.8 µM
Outline: as §1

PC49 = experiment: as above; settings: P. falciparum in erythrocytes, SYBR Green DNA, 72 h; series mostly up to 12.8 µM
Outline: as §1

[13] = measured here: cell count channel max response
[14] = measured here: lipid channel max response

COc1ccc(C[C@@H]2c3cc(OC)c(OC)cc3CC[N@+]2(C)CCC(=O)OCCCCCOC(=O)CC[N@@+]2(C)CCc3cc(OC)c(OC)cc3[C@H]2Cc2ccc(OC)c(OC)c2)cc1OC
inactive: activity change, negative = inhibition [1] -6.73% [at 17.2 µM] | Potency [2] | activity change, negative = inhibition [3] -23.4% [at 17.2 µM] | activity, negative = inhibition [4] 10.6% [at 17.2 µM] | Potency [5] > 20.6 µM | Potency [6] > 20.6 µM | Potency [7] | Potency [8] | activity change, negative = inhibition [9] -3.87% | outcome [10] | Potency [11] | activity, negative = inhibition ([12]; parasite line A) -5.94% | activity, negative = inhibition ([12]; parasite line B) 13.8% | Potency (AS120) | Potency (CP238) | Potency (CP250) | Potency (CP262) | Potency (CP265) | Potency (FAB9) | Potency (JCK) | Potency (PC49)
15.3%: max response [9, 13]
6.6%: max response [9, 14]

C[C@@H](C(=O)O)c1ccc(C(=O)c2cccs2)cc1
-2.07%: max response [9, 14]
inactive: activity change, negative = inhibition [1] 4.04% [at 17.2 µM] | Potency [2] | activity change, negative = inhibition [3] -1.88% [at 17.2 µM] | activity, negative = inhibition [4] 1.29% [at 17.2 µM] | Potency [5] > 20.6 µM | Potency [6] > 20.6 µM | Potency [7] | Potency [8] | activity change, negative = inhibition [9] 0.809% | outcome [10] | Potency [11] | activity, negative = inhibition ([12]; parasite line A) 0.517% | activity, negative = inhibition ([12]; parasite line B) 11.1% | Potency (AS120) | Potency (CP238) | Potency (CP250) | Potency (CP262) | Potency (CP265) | Potency (FAB9) | Potency (JCK) | Potency (PC49)
-2.83%: max response [9, 13]

C[n+]1ccccc1/C=N\O
-5.77%: max response [9, 13]
-7.21%: max response [9, 14]
inactive: activity change, negative = inhibition [1] 1.66% [at 17.2 µM] | Potency [2] | activity change, negative = inhibition [3] 3.73% [at 17.2 µM] | activity, negative = inhibition [4] 2.75% [at 17.2 µM] | Potency [5] > 20.6 µM | Potency [6] > 20.6 µM | Potency [7] | Potency [8] | activity change, negative = inhibition [9] -1.41% | outcome [10] | activity, negative = inhibition ([12]; parasite line A) 14% | activity, negative = inhibition ([12]; parasite line B) 8.58% | Potency (AS120) | Potency (CP238) | Potency (CP250) | Potency (CP262) | Potency (CP265) | Potency (FAB9) | Potency (JCK) | Potency (PC49)

CO[C@H]1C[C@@H](O[C@@H]2[C@H](C)[C@H](O[C@@H]3O[C@@H](C)C[C@@H](N(C)C)[C@@H]3O)[C@H](C)C[C@]3(CO3)C(=O)[C@H](C)[C@H](O)[C@H](C)[C@H](C)OC(=O)[C@@H]2C)O[C@@H](C)[C@H]1O
9.47%: max response [9, 13]
inactive: activity change, negative = inhibition [1] 2.97% [at 17.2 µM] | Potency [2] | activity change, negative = inhibition [3] 8.23% [at 17.2 µM] | activity, negative = inhibition [4] -6.44% [at 17.2 µM] | Potency [5] > 20.6 µM | Potency [6] > 20.6 µM | Potency [7] | Potency [8] | activity change, negative = inhibition [9] 1.28% | outcome [10] | Potency [11] | activity, negative = inhibition ([12]; parasite line A) -15.5% | activity, negative = inhibition ([12]; parasite line B) -11.7% | Potency (AS120) | Potency (CP238) | Potency (CP250) | Potency (CP262) | Potency (CP265) | Potency (FAB9) | Potency (JCK) | Potency (PC49)
11.6%: max response [9, 14]

Source: PubChem BioAssay (NCATS)
